Common to all, as to test: DAPPL (digital affinity profiling via proximity ligation, sequencing); 10 mM Tris-HCl pH 7.5, 50 mM NaCl, 1 mM DTT, 4% glycerol, room temperature, 30 min; GST-TFs on glutathione beads, 16-mer random dsDNA library, 0.1% formaldehyde crosslink after washing; high values mean tight binding
Holding throughout (details): protein: recombinant; tags: N-terminal GST; dsDNA, one strand shown

The target of one assay is T1, ELK1 (Homo sapiens, UniProt P19419 1-428).
T1 sequence: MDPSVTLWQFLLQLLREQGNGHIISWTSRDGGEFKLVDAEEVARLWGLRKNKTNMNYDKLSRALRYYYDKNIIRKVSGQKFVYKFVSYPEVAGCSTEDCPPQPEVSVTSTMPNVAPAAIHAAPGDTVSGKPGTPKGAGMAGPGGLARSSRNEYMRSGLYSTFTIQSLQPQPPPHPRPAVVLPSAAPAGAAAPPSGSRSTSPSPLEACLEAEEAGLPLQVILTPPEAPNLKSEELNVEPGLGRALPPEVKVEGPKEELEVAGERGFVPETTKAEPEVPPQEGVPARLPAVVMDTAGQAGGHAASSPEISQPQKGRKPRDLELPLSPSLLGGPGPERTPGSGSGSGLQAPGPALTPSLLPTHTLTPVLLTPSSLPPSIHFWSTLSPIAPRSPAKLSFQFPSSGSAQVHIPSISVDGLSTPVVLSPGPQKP
A digest of the protocol:
(§1)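 Sequencing on an Illumina NextSeq500 followed washing, crosslinking with 0.1% formaldehyde, proximity ligation (BsaI/T4 ligase, 1 h, 37 °C) and PCR amplification of pools that had been incubated for 30 min at room temperature with 200 nmole of a random double-stranded 16-mer DNA library in Tris/NaCl/DTT/glycerol buffer. Each pool held DNA-barcoded human transcription factors, expressed in yeast as GST fusions and captured on glutathione beads, plus a tag-only sample. Binding signal is a hexamer's read frequency for a factor divided by its frequency in the tag-only sample.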

In another assay the target is T2, GABPA (Homo sapiens, UniProt Q06546 1-454).
T2 sequence: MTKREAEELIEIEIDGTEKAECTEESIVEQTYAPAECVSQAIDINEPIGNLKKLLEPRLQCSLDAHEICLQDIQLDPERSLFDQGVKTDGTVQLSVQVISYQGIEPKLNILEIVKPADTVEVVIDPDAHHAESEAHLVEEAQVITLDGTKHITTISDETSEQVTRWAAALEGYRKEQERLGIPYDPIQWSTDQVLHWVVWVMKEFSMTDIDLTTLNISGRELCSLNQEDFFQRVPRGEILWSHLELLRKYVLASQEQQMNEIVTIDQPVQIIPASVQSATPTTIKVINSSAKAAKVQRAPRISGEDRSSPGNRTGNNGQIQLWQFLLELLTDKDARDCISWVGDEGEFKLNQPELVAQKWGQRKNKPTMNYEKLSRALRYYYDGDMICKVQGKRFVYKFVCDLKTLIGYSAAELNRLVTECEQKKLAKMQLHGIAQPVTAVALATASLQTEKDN
The essentials: as §1

The next assay concerns the target T3, ERG (Homo sapiens, UniProt P11308 1-479).
T3 sequence: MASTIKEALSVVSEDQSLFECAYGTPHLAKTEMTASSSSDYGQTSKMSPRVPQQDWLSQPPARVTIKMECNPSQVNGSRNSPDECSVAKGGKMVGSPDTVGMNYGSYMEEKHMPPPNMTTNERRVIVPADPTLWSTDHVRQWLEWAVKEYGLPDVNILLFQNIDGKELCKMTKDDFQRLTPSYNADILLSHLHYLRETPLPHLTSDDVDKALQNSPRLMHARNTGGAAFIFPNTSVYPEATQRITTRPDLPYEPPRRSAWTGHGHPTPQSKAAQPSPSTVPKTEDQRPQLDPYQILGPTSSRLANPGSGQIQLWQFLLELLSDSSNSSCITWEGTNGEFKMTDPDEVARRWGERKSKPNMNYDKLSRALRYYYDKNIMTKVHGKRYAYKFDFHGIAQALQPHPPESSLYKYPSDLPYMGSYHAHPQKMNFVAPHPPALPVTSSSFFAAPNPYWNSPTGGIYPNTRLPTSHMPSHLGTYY
The essentials: as §1

The target of the next assay is SPIB (Homo sapiens, UniProt Q01892 1-262). The essentials:
as §1

Another assay has as its target T4, SPIC (Homo sapiens, UniProt Q8N5J4 1-248).
T4 sequence: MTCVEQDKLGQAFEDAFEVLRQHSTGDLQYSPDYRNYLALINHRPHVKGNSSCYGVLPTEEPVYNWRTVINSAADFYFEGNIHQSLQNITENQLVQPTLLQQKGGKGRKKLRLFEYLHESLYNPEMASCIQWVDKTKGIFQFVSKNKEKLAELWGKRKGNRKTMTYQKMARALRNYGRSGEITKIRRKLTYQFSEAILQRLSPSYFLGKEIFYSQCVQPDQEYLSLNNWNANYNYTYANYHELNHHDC
The essentials: as §1

The target of a further assay is ELF4 (Homo sapiens, UniProt Q99607 1-663). The essentials: as §1
A further assay has as its target T5, ELK4 (Homo sapiens, UniProt P28324-2 1-405).
T5 sequence: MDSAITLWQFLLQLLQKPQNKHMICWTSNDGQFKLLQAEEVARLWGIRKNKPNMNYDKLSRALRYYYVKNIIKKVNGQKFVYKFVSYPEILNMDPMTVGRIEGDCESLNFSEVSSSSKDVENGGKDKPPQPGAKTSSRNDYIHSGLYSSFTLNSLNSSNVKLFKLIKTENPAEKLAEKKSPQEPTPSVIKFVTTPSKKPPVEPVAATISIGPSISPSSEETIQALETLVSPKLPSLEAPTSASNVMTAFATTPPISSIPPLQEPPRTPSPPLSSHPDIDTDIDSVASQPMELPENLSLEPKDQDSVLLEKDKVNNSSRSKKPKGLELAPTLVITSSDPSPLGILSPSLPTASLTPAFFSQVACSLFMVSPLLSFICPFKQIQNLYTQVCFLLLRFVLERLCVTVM
The essentials:
as §1

A further assay has as its target T6, ELF3 (Homo sapiens, UniProt P78545 1-371).
T6 sequence: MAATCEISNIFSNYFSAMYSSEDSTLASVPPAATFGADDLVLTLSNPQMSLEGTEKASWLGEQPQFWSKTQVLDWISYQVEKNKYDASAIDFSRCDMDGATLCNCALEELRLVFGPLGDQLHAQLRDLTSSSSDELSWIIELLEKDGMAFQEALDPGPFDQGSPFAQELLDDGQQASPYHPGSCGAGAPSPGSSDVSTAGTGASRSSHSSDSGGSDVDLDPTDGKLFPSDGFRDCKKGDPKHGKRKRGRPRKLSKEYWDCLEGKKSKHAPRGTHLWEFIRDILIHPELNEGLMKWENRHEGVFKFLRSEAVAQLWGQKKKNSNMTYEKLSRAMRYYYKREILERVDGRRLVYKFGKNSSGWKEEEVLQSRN
A digest of the protocol:
as §1

A further assay addresses ETV1 (Homo sapiens, UniProt P50549 1-477). A digest of the protocol: as §1
The next assay addresses T7, ERF (Homo sapiens, UniProt P50548 1-548).
T7 sequence: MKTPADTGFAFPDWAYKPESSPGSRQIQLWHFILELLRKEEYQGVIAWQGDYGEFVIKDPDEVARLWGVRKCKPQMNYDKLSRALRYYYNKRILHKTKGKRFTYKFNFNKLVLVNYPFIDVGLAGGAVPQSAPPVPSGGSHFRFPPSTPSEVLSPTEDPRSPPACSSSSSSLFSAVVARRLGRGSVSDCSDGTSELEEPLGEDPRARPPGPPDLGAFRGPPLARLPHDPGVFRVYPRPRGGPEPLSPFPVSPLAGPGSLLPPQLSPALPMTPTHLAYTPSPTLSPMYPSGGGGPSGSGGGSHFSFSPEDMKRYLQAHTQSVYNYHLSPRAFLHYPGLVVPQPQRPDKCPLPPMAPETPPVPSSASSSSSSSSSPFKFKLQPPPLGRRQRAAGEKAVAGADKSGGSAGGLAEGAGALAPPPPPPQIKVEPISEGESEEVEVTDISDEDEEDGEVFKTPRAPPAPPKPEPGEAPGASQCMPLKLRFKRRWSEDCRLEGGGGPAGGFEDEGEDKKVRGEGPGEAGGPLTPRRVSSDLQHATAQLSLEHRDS
A digest of the protocol:
as §1

A further assay deals with T8, ETV3L (Homo sapiens, UniProt Q6ZN32 1-361).
T8 sequence: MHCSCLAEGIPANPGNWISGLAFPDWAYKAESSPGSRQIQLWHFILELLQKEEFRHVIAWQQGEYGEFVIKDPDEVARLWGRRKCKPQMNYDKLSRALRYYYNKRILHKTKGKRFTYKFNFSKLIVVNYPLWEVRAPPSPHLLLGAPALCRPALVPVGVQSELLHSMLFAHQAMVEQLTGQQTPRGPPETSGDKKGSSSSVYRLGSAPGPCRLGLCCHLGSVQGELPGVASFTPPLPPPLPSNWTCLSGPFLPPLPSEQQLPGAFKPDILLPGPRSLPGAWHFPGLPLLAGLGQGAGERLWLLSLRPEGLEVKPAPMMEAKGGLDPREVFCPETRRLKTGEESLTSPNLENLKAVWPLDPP
The essentials: as §1

A further assay deals with T9, ETS2 (Homo sapiens, UniProt P15036 1-469).
T9 sequence: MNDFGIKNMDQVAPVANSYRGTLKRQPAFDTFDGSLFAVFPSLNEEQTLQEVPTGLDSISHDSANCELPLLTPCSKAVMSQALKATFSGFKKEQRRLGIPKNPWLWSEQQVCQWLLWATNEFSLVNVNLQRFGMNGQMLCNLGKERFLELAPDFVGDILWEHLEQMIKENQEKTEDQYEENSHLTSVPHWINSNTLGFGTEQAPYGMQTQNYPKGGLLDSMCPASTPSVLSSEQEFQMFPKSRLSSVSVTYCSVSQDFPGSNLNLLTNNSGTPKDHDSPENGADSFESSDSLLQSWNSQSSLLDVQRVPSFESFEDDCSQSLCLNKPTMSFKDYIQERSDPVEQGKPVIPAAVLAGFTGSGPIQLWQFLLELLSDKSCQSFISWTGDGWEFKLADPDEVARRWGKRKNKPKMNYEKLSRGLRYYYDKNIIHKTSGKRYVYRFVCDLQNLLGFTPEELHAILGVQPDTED
A digest of the protocol: as §1

The target in a further assay is T10, SPDEF (Homo sapiens, UniProt O95238 1-335).
T10 sequence: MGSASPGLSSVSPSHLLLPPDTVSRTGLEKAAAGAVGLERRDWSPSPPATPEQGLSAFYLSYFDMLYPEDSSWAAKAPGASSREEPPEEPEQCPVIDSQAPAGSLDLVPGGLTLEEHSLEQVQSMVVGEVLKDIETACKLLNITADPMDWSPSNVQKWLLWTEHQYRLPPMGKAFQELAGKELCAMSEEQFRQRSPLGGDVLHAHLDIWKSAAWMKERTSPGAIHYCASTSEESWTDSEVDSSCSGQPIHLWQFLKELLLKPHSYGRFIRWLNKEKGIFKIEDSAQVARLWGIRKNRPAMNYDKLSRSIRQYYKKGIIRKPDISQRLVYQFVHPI
The essentials: as §1

A further assay has as its target T11, ETV3 (Homo sapiens, UniProt P41162-2 1-143).
T11 sequence: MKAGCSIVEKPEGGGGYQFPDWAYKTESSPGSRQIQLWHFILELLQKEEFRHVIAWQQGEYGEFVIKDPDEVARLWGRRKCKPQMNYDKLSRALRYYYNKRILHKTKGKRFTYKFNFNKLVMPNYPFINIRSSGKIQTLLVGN
The essentials: as §1

The target of another assay is ETV6 (Homo sapiens, UniProt P41212 1-452). The essentials:
as §1

We go through 1 sequence from paper PMC7862700, “An all-to-all approach to the identification of sequence-specific readers for epigenetic DNA modifications on cytosine”.

Sequence of ETV6 (P41212 whole entry): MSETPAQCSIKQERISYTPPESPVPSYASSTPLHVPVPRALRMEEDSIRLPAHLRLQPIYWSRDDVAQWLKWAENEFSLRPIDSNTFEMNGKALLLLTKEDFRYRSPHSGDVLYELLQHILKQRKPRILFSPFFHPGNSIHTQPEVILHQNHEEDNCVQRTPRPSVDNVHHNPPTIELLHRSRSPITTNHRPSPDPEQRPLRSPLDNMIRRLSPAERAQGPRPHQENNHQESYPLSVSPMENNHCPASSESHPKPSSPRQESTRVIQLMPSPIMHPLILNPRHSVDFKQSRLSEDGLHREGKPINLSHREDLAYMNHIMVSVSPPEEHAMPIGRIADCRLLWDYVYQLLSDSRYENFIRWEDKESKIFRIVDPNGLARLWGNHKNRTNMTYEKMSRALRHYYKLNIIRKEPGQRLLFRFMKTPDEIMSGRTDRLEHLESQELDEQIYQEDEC
Sequence of ELF4 (Q99607 whole entry): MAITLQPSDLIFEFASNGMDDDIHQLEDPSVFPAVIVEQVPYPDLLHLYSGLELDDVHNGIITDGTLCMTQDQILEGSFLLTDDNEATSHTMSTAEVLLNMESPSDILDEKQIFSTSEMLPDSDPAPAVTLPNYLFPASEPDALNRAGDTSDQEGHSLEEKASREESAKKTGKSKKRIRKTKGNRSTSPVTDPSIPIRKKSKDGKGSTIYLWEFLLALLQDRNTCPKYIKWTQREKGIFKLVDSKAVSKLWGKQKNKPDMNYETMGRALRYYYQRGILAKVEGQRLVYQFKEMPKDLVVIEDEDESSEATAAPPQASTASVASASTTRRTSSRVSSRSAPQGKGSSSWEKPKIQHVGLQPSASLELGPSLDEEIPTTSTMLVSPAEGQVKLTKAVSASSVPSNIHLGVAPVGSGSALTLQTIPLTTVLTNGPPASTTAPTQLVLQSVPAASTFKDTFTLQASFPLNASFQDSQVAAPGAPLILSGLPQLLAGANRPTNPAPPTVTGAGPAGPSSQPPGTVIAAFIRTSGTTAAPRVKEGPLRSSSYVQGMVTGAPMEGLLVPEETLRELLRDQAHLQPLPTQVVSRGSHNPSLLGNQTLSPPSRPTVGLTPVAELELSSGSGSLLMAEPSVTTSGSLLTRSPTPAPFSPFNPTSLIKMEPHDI
Sequence of ETV1 (P50549 whole entry): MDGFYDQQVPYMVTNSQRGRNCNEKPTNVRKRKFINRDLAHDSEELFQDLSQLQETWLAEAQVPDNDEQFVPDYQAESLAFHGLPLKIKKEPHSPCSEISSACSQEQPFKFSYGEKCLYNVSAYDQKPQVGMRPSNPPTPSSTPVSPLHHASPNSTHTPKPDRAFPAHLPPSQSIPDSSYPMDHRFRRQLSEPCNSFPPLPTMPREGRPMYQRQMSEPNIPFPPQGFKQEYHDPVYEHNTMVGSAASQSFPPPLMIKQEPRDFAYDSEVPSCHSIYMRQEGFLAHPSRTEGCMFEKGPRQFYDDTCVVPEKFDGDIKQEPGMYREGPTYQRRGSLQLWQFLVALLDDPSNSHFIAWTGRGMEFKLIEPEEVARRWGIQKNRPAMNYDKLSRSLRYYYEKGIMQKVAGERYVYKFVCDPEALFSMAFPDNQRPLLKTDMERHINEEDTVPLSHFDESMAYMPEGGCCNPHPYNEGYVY
Sequence of SPIB (Q01892 whole entry): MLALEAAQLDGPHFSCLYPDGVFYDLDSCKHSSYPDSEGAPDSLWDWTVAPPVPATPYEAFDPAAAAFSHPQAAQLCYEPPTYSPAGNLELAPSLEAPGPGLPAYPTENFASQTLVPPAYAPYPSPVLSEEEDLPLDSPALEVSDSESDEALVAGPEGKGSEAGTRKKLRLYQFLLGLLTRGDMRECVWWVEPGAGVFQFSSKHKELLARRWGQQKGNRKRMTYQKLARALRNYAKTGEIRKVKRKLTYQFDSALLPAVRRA

Turning to TGGATA, the binding signal with ELK1 was 1.05 fold enrichment (6-mer frequency, TF over GST control); with GABPA, 1.1 fold enrichment (6-mer frequency, TF over GST control); with ERG, 1.08 fold enrichment (6-mer frequency, TF over GST control); with SPIB, 1.12 fold enrichment (6-mer frequency, TF over GST control); in the assay with SPIC, 1.04 fold enrichment (6-mer frequency, TF over GST control); with ELF4, 1.05 fold enrichment (6-mer frequency, TF over GST control). Moreover, the binding signal in the assay with ELK4 was 1.07 fold enrichment (6-mer frequency, TF over GST control); with ELF3, 1.16 fold enrichment (6-mer frequency, TF over GST control); in the assay with ETV1, 1.09 fold enrichment (6-mer frequency, TF over GST control); in the assay with ERF it was 1 fold enrichment (6-mer frequency, TF over GST control); with ETV3L, 1.04 fold enrichment (6-mer frequency, TF over GST control); with ETS2, 1.06 fold enrichment (6-mer frequency, TF over GST control). Besides, the binding signal with SPDEF is 1.06 fold enrichment (6-mer frequency, TF over GST control); in the assay with ETV3 it was 1.06 fold enrichment (6-mer frequency, TF over GST control); with ETV6, 1 fold enrichment (6-mer frequency, TF over GST control).
